Results taken from the supplement of paper PMC11732987, “Enantioselective OTUD7B fragment discovery through chemoproteomics screening and high-throughput optimisation” (Communications Chemistry, 2025).

Legend:
Experiment in all cases: log2 ratio of Biotin-Ahx-Ub-VS probe labelling (fragment/DMSO); higher = less target engagement (more negative = stronger competition), active = hit call of the paper (q ≤ 0.05, log2 ratio ≤ -1)
Conditions in all cases: compound concentration: 200 uM; treatment time: 3 h
USP19 = target: T1, USP19 (UniProt O94966)
T1 sequence (whole entry): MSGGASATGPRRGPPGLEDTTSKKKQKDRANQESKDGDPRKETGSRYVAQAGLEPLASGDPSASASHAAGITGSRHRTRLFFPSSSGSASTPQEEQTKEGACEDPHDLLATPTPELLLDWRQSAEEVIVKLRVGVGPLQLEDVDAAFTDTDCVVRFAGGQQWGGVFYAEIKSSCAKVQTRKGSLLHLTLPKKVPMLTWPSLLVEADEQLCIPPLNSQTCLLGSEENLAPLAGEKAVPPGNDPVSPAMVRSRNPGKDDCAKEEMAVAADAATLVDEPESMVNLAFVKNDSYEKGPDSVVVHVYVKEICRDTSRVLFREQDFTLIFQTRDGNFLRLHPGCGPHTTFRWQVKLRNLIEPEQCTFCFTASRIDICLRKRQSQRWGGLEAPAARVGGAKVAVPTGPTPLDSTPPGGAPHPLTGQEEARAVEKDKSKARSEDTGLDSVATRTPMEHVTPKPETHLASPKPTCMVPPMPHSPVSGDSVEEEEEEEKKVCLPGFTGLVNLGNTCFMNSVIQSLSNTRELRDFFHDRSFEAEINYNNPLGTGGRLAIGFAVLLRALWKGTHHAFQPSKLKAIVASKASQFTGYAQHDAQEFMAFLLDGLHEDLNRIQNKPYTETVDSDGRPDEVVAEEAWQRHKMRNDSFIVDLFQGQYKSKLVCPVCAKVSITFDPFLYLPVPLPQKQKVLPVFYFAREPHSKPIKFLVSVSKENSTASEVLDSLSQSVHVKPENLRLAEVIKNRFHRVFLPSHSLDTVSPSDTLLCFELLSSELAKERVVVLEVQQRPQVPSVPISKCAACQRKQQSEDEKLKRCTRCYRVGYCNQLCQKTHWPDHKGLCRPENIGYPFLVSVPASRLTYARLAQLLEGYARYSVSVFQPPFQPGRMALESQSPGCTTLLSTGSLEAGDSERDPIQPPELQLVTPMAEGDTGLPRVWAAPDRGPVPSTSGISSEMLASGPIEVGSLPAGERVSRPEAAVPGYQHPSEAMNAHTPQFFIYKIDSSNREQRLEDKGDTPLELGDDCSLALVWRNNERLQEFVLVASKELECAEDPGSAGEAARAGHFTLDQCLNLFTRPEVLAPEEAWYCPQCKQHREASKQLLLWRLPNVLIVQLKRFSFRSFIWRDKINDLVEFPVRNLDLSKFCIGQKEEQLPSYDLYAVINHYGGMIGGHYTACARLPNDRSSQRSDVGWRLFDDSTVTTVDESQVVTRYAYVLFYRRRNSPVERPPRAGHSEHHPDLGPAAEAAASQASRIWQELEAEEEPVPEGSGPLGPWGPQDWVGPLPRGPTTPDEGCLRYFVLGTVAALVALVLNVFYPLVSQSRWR
Outline: (§1)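 Triplicate samples of HEK293T lysate, 495 µg each, received fragment at 200 µM or vehicle for 3 h, followed by Biotin-Ahx-Ub-VS (0.5 µM final) for 1 h. After NeutrAvidin enrichment of labelled DUBs and LysC/trypsin digestion, peptides were run by diaPASEF LC-MS/MS. The values are average log2 fragment/vehicle ratios from global-median-normalised Spectronaut label-free quantities, tested by unpaired t-test on proteins having ≥2 unique peptides.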

USP22 = target: T2, USP22 (UniProt Q9UPT9)
T2 sequence (whole entry): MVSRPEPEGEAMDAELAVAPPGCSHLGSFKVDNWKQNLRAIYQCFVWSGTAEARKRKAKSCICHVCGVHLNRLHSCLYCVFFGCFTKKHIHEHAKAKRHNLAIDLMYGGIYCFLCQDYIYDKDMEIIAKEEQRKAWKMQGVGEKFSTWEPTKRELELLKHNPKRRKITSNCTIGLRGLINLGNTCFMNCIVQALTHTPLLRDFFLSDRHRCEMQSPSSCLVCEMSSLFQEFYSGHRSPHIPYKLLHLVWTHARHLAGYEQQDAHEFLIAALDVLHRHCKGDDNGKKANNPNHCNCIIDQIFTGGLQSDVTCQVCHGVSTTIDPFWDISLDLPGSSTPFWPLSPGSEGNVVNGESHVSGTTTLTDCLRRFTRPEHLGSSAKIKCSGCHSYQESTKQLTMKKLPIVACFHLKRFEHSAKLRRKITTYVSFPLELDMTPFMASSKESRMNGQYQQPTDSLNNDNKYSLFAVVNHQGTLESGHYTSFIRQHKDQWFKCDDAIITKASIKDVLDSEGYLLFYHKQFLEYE
Outline: as §1

USP24 = USP24 (UniProt Q9UPU5)
Outline: as §1

USP25 = target: T3, USP25 (UniProt Q9UHP3)
T3 sequence (whole entry): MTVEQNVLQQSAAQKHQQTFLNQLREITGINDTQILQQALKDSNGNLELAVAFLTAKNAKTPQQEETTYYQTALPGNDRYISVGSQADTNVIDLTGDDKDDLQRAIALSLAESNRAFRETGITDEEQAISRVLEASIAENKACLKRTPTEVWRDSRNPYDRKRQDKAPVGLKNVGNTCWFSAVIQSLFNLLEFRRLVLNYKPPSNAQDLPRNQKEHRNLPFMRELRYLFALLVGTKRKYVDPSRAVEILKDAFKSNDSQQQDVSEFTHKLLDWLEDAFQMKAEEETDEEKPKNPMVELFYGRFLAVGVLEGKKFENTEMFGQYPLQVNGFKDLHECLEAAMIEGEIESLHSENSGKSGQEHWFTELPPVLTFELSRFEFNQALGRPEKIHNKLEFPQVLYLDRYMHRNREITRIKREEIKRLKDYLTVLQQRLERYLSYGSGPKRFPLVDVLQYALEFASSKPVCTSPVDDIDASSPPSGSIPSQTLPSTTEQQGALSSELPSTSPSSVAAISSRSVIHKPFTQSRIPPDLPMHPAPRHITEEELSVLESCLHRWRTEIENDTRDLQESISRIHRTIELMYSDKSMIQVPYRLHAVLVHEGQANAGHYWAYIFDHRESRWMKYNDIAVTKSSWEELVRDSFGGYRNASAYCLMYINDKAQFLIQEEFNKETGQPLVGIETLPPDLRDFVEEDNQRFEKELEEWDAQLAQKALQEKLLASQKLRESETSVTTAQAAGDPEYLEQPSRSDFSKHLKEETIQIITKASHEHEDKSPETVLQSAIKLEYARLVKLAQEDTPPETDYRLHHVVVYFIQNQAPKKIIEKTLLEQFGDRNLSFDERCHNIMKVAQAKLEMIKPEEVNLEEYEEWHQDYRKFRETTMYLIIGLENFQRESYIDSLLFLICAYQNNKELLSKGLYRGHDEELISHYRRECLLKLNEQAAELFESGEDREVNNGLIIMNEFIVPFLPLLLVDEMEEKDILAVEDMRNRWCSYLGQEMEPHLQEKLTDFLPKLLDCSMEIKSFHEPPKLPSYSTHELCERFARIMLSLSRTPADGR
Outline: as §1

USP28 = target: T4, USP28 (UniProt Q96RU2)
T4 sequence (whole entry): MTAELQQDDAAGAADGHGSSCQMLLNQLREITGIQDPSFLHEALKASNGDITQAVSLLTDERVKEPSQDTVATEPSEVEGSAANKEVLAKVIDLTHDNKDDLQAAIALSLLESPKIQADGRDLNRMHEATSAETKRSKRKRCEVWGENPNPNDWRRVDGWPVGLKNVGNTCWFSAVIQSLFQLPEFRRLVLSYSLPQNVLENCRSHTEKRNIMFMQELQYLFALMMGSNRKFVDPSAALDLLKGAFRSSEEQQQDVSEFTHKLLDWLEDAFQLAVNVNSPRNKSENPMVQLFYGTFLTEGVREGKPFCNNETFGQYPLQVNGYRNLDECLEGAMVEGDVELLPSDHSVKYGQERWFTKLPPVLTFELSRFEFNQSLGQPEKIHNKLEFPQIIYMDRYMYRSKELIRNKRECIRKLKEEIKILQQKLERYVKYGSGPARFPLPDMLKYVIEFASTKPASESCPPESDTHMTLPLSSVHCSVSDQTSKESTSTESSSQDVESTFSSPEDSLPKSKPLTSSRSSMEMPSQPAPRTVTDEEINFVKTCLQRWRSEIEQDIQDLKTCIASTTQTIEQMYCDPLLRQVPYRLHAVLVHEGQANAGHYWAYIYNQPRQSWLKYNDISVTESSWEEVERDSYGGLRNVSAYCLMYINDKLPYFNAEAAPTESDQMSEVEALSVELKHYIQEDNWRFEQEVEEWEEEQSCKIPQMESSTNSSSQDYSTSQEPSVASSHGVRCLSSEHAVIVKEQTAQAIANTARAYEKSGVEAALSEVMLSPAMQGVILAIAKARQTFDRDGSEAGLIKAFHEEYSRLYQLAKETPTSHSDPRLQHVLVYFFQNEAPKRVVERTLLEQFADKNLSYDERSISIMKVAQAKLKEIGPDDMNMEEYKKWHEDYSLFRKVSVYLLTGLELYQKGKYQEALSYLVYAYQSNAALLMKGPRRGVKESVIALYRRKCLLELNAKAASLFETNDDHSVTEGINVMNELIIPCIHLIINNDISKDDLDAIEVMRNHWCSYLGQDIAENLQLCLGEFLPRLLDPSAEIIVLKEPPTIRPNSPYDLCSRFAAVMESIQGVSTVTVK
Outline: as §1

Measured: log2 ratio of Biotin-Ahx-Ub-VS probe labelling

USP24, sequence (Q9UPU5 whole entry): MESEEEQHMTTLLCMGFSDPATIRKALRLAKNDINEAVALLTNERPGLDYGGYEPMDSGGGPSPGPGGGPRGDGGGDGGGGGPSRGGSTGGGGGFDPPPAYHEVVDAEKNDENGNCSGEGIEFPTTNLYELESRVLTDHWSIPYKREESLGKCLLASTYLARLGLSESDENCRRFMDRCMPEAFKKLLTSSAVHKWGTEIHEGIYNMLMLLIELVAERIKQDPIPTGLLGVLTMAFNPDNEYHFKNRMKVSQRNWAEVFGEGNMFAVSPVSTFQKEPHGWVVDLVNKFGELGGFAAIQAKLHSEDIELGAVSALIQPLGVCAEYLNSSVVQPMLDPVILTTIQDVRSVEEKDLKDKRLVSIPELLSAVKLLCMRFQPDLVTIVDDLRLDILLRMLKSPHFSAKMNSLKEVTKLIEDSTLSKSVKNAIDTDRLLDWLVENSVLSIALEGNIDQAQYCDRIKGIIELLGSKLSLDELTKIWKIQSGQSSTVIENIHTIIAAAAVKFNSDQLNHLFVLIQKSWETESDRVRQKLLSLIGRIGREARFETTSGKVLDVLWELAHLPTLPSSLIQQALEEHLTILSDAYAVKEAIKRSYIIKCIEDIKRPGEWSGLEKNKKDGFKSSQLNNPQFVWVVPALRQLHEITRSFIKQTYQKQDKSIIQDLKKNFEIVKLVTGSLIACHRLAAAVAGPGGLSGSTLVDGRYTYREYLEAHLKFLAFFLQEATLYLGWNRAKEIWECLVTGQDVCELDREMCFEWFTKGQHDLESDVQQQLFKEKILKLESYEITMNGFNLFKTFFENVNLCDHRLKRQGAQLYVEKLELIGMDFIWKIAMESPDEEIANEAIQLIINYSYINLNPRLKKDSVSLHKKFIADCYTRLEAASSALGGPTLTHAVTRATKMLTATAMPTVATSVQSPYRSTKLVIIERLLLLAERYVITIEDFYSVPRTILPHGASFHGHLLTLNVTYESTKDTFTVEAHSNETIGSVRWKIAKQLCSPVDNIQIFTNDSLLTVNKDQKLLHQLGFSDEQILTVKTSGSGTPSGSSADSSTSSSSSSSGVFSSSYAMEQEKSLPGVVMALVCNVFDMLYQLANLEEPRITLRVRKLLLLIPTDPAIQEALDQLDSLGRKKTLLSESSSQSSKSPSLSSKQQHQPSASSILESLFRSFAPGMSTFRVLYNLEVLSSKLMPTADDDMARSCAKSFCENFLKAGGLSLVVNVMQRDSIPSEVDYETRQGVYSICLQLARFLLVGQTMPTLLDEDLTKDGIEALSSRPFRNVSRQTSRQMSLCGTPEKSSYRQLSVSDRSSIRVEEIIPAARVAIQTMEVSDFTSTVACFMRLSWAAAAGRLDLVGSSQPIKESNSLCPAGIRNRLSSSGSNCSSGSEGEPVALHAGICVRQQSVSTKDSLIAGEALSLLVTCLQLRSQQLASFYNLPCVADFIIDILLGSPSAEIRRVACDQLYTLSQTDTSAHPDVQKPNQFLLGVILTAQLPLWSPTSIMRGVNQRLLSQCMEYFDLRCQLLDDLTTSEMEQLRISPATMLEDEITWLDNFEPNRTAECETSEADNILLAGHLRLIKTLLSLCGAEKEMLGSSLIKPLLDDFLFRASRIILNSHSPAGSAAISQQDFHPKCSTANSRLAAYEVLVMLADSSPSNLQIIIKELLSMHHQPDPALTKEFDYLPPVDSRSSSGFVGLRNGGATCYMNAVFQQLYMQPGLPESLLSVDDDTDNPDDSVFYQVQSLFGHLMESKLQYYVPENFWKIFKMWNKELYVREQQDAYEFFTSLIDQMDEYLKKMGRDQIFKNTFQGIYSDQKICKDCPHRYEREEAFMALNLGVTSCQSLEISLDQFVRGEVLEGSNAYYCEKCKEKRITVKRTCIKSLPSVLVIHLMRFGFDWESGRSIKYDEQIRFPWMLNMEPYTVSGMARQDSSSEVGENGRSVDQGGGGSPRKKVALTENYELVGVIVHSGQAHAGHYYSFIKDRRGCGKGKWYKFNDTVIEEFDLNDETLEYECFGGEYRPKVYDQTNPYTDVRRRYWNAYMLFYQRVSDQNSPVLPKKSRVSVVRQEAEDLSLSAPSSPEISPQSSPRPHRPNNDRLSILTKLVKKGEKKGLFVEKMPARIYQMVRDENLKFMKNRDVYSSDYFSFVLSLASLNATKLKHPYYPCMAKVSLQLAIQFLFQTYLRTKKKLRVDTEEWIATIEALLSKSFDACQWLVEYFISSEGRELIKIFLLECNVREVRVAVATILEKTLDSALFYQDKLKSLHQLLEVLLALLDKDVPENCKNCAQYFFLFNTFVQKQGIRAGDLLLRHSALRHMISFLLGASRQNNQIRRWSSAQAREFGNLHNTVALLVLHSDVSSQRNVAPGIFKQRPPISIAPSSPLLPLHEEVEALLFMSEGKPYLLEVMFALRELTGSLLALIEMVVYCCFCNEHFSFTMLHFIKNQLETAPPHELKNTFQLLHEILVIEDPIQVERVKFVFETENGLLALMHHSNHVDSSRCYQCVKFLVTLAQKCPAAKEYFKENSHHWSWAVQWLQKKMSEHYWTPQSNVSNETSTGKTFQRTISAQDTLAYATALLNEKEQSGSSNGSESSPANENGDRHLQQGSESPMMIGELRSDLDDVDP

Cc1cc(Cl)ccc1NC(=O)CCl
inactive: USP19 -0.055 | USP22 -0.467 | USP24 -0.224 | USP25 -0.208 | USP28 -0.682
